Measurements published in PubChem BioAssay AID2242 (National Center for Advancing Translational Sciences (NCATS), 2010).
In all, about 200,000 compounds went through this assay and about 720 (0.36%) were called active. About 8% were inconclusive and are not listed. Calls follow the shape of the dose curve; as a rule, active = well fitted activation curve with a large enough effect; inconclusive = small, poorly fitted or top-dose-only effect, or effect the other way, or another doubt; inactive = flat fitted curve, though single readings scatter. This is one part of the list.

Target: Lysosomal alpha-glucosidase (Homo sapiens) (UniProt P10253)
Test: qHTS Assay for Activators of Human alpha-Glucosidase as a Potential Chaperone Treatment of Pompe Disease; also: nearly all actives have a fitted effect of over 80% in size
Conditions: purified enzyme, 4-MU-alpha-glucoside fluorescence, 20 min; series mostly up to 76.9 µM
Outline: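 Fluorogenic assay, 4 nM enzyme, 400 uM 4-methylumbelliferyl-[…], pH 5.0 citrate/phosphate buffer with 0.005% Tween-20, compounds up to 77 uM, 20 min at room temperature. NaOH/glycine stop, Ex 365/Em 440 nm; AC50 from Hill fits.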
Potency is read from the fitted curve at half-maximal effect.

Potency, active:
Cc1ccc(-c2cc(-c3ccccc3)c(C#N)c(N)n2)o1 35.5 µM
COC(=O)C1=CNC=C(C(=O)OC)C1c1cccc(OC)c1 31.6 µM
CCC(=O)c1ccc(/C=C/c2nc3ccccc3n2C)o1 35.5 µM
CN1c2ccccc2-c2nc3ccccc3n2C1c1ccco1 (centres undefined) 39.8 µM
CCN(CC)Cc1c(O)ccc2c(C)c(CC(=O)OC)c(=O)oc12 35.5 µM
COC(=O)C1=CN(Cc2cccs2)C=C(C(=O)OC)C1c1cccc(Cl)c1 35.5 µM
CCNc1nc2nc3ccc(C)cn3c(=O)c2cc1C(=O)NCC1CCCO1 (centres undefined) 35.5 µM
COCCn1c(N)c(C(=O)NCC2CCCO2)c2nc3ccccc3nc21 (centres undefined) 35.5 µM
CC(=O)Oc1ccc2c(C)c(CC(C)O)c(=O)oc2c1 (centres undefined) 39.8 µM
c1coc(-c2nc3nc4ccccc4nc3n2CC2CCCO2)c1 (centres undefined) 25.1 µM
c1ccc(C[n+]2cccc3c4ccccc4ccc32)cc1 39.8 µM
O=C(c1cc2c(s1)-c1ccccc1OC2)N1CCc2ccccc2C1 35.5 µM
CCSc1nnc(-c2cc3c(s2)-c2ccccc2CC3)o1 31.6 µM
CCc1cc2c(=O)c(Oc3ccccc3F)c(C)oc2c(CN(C)C)c1O 35.5 µM
COc1cc(C2NC(=S)NC(c3ccccc3)=C2C(C)=O)cc(Br)c1OCC(N)=O (centres undefined) 28.2 µM
COCCCn1c(CCC(=O)O)ccc1-c1ccc(F)cc1 22.4 µM
Fc1cccc(-n2c(-c3ccco3)nc3nc4ccccc4nc32)c1 6.31 µM
CCc1cc(=O)oc2c(CN3CCN(C)CC3)c(O)c(Cl)cc12 31.6 µM
COc1ccc2nc(N3CCOCC3)cc(C)c2c1 39.8 µM
CC1=CN2C(=NC(=O)CC2(C)C(=O)N(CC(=O)NC2CCCC2)c2cc(C)cc(C)c2)C=C1 (centres undefined) 39.8 µM
COCCNC(=O)c1c(N)n(-c2ccccc2)c2nc3ccccc3nc12 39.8 µM
O=C(O)c1cc(-c2cccs2)nc2cc3c(cc12)OCCO3 25.1 µM
COC(=O)c1ccc2nc(Nc3nc4c(F)cc(F)cc4s3)sc2c1 6.31 µM
Cc1cc(=O)[nH]c2cc(O)ccc12 35.5 µM
CC1(C)Cc2nc(N3CCCC3)c(C#N)cc2CO1 35.5 µM
CNC(=O)c1cc2ccc(OC)cc2oc1=O 28.2 µM
CCCCc1cc(=O)oc2cc(O)ccc12 35.5 µM
CN1CCc2c(sc3c2C(=O)NC(c2ccco2)N3)C1 (centres undefined) 31.6 µM
CCC(=O)Oc1ccc2c(c1)OC1(OC(C)=O)OC(C)CC1=C2C (centres undefined) 5.62 µM
CCn1c(=N)c(C(=O)NCCCOC)cc2c(=O)n3cccc(C)c3nc21 28.2 µM
CC1C2=C(CC(C)(C)CC2=O)NC2=C1C(=O)CC(C)(C)C2 35.5 µM
Cc1csc2ncc(C(=O)Nc3ccon3)c(=O)n12 35.5 µM
COC(=O)Cc1c(C)c2ccc(OC(=O)c3ccco3)cc2oc1=O 35.5 µM
Cc1ccc(C2N(C)c3ccccc3-c3nc4ccccc4n32)o1 (centres undefined) 39.8 µM
CCN1c2ccccc2-c2nc3ccccc3n2C1c1cccs1 (centres undefined) 35.5 µM
COC(=O)CNC(=O)COC(=O)c1cc(Cl)cc(Cl)c1N 39.8 µM
CCCC(=O)Oc1ccc2c(C)cc(=O)oc2c1 35.5 µM
O=[N+]([O-])c1cccc(Nc2c3ccccc3nc3ccccc23)c1 28.2 µM
Cc1cc(=O)oc2cc(OCc3ccc(C(=O)N4CCN(c5ccccc5)CC4)cc3)ccc12 39.8 µM
CSc1nc2n(n1)C(c1ccccn1)C1=C(CC(C)(C)CC1=O)N2 (centres undefined) 35.5 µM
Nc1c(C(=O)NCCN2CCOCC2)c2nc3ccccc3nc2n1-c1cccc(F)c1 35.5 µM
CCOC(=O)c1cnc2cc(C)ccn2c1=O 35.5 µM
COc1ccc2cc3cc(C(=O)NCCN4CCc5ccccc5C4)oc3nc2c1 35.5 µM
Fc1ccc(CSc2nnc(-c3cc4c(s3)-c3ccccc3CC4)o2)cc1 28.2 µM
CCCCNC(=O)CCC(=O)Nc1ccc2nc(N3CCC(C)CC3)cc(C)c2c1 39.8 µM
Cc1cc(=O)oc2cc3c(cc12)OCCN3 35.5 µM
NC(=O)c1cc2ccc(O)cc2oc1=NCc1ccccc1 35.5 µM
Cc1ccc2nc(-c3ccc(NS(=O)(=O)c4ccc(F)c(F)c4)cc3)sc2c1 3.55 µM
CC(C)CN(Cc1c(O)ccc2c3c(c(=O)oc12)CCC3)CC(C)C 31.6 µM
O=C(c1cc2c(=O)n3ccccc3nc2s1)N1CCc2ccccc2C1 44.7 µM
N#C/C(=C(/O)CCCl)c1ccccn1 39.8 µM
COc1cccc2c(=O)c3c(cnn3C)n(C)c12 31.6 µM
CSc1nnc(-c2cccn(Cc3ccccc3)c2=O)o1 35.5 µM
O=c1oc2c(CN3CCCCC3)c(O)ccc2c2c1CCCC2 35.5 µM
O=C(Nc1cccc(-c2cn3cccnc3n2)c1)c1ccco1 28.2 µM
CCCn1nc(C(=O)Oc2ccc3c(C)cc(=O)oc3c2)c2ccccc2c1=O 35.5 µM
Nc1c(S(=O)(=O)c2cccs2)c2nc3ccccc3nc2n1CCc1ccccc1 31.6 µM
O=c1c(-c2nnc(SCc3ccc(Cl)cc3Cl)o2)cccn1Cc1ccccc1 35.5 µM
CCCOc1ccc(C2C(C(=O)OC)=CN(CCOC)C=C2C(=O)OC)cc1 35.5 µM
Cc1cc(N2CCOCC2)nc2ccc(NC(=O)CCC(=O)N3CCCCC3)cc12 35.5 µM
C=CCn1c(=O)c(C#N)cc2c(=O)n3ccccc3nc21 35.5 µM
CSc1cnc2c(=O)n(C)c(=O)[nH]c2n1 35.5 µM
Cc1cc(N2CCOCC2)nc2ccc(NC(=O)CCC(=O)N3CCCC(C)C3)cc12 (centres undefined) 39.8 µM
Nc1nc2nc(-c3ccc(Cl)cc3)cc(C(F)(F)F)n2n1 31.6 µM
